Only some compounds are listed: those with a hit (about 5.7% of all), similar ones and a draw of the others.
A549 viability = kills or reduces viability of A549 cells in Nrf2 counter-screen; A549 ARE-Fluc cells, CellTiter-Fluor viability, 18-24 h; Potency, µM (titrated, usually from 46 µM), for inactives: top-dose activity change, negative = cytotoxicity, most hits filed as inhibitors; 390,000 compounds, 0.16% hits; also: potency is read from the fitted curve at half-maximal effect
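Cytotoxicity counterscreen: CellTiter-Fluor fluorescence was measured in A549 ARE_Fluc cells after 18-24 h of compound exposure in a concentration series. The subsequent BugLite luminescent read reports ARE-luciferase activity.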
Giardia killer = Giardia lamblia killing; AID 540267; Giardia lamblia trophozoite viability; 340,000 compounds, 0.15% hits; activity change, % at 7.66 µM, hits read low; in the data active = activity change below about -80%; inconclusive = between about -30% and that limit;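 also: parasites exposed to compound for two days anaerobically before the ATP read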
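Compounds were tested on trophozoites seeded at 100 cells/well and held 48 hrs at 37 deg C anaerobically. An ATP-based luminescent kit measured the remaining live cells.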
Nrf2 block = Nrf2 pathway inhibition. Potency, µM (top dose mostly 46 µM), for inactives: at the top dose activity change, negative = inhibition, usual class: inhibitors. 360,000 compounds, 2.1% hits. A549 ARE-Fluc reporter, luciferase luminescence, 18-24 h; also: potency is read from the fitted curve at half-maximal effect; nearly all actives have a fitted effect of over 60% in size
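In this cell-based qHTS, ARE-driven firefly luciferase in A549 cells reports Nrf2 activity; the luminescent signal after BugLite lysis is the measured value, with a prior CellTiter-Fluor read for cell health.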
KB-3-1 cytotox = kills parental KB-3-1 adenocarcinoma cells; AID 1347075; 400,000 compounds, 1.4% hits; Potency, µM (highest dose often 46.1 µM), usual class: cytotoxic; KB-3-1 viability, CellTiter-Glo ATP luminescence, 72 h; also: potency is read from the fitted curve at half-maximal effect; nearly all actives have a fitted effect of over 60% in size
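Parental KB-3-1 adenocarcinoma cells in phenol-red-free DMEM with 10% FBS were pin-treated with compounds at several concentrations, incubated 72 h at 37 °C, and viability read by CellTiter-Glo luminescence; concentration-effect curves were fitted after normalization.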
KB-V1 MDR tox = KB-V1 MDR subline cytotoxicity; KB-V1 MDR cells viability, CellTiter-Glo, 72 h; Potency, µM (series often up to 46.1 µM), actives largely listed as cytotoxic; 400,000 compounds, 3.4% hits; also: potency is read from the fitted curve at half-maximal effect; nearly all actives have a fitted effect of over 60% in size
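qHTS viability screen in drug-selected KB-V1 MDR cells: 72 h compound treatment at 37 degrees C, ATP luminescence end point.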
PI4K2A inh = PI4K2A (human) kinase inhibition; AID 1346378; activity change, negative = inhibition, % at 76.9 µM; purified PI4K2A, ADP-Glo luminescence, 1 h; active compounds read low; 420,000 compounds, 0.13% hits; Q9BTU6; in the data active = activity change below about -50%; inconclusive = mostly about -30% to -49%;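 also: -100% = wells without enzyme as full effect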
Target sequence (Q9BTU6 whole entry, looked up): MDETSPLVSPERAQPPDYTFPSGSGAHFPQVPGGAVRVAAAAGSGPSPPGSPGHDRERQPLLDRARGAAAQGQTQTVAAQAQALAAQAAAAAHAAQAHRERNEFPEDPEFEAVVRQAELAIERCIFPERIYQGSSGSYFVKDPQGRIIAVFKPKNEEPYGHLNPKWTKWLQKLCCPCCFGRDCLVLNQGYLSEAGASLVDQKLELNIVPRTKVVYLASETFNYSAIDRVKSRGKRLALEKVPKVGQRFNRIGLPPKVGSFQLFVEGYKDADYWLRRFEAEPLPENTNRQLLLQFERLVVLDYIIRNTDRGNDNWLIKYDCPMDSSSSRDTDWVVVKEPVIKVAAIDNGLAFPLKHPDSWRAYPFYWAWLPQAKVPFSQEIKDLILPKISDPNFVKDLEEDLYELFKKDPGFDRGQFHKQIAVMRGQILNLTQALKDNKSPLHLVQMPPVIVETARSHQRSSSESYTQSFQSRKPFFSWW
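ADP-Glo luminescence measured ADP generated by PI4K2A enzyme (4 ug/mL before mixing) with 1.2 mM PI substrate (pre-mix) and 300 microM ATP (pre-mix). Tris pH7.5 buffer with MgCl2, Triton X-100; 1 h reaction at ambient temperature.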
Active calls of the source: *. Unless noted, calls follow the shape of the dose curve; as a rule, active = well fitted curve in the direction sought with a large enough effect; inconclusive = small, poorly fitted or top-dose-only effect, or another doubt; inactive = no such curve, though single readings can be large; an effect the other way counts as inactive or inconclusive. Unless noted, % is scaled to controls: 0 for no effect and ±100 for the full control effect.

Screening COc1ccc(-c2nnc(SCc3c(F)cccc3F)n2N)cc1 returned PI4K2A inh -5.
`CCC(Sc1nnc(C)n2c1cc1occc12)C(=O)Nc1ccccc1F` (centres undefined) gave A549 viability 4%, Nrf2 block inconclusive, KB-3-1 cytotox inactive, KB-V1 MDR tox inconclusive and PI4K2A inh 2.
`CCCn1c(NCc2ccccc2NS(=O)(=O)c2ccc(C)cc2)nc2ccccc21` gave A549 viability -1%, Giardia killer 17, Nrf2 block inconclusive, KB-3-1 cytotox inconclusive, KB-V1 MDR tox 16µM* and PI4K2A inh 0.
`CCOc1ccc(OCC)c(NC(=O)c2csc3c2CCCC3)c1` gave A549 viability 0%, Nrf2 block 2% and PI4K2A inh 3.
`O=C(Nc1cccc(S(=O)(=O)N2CCCC2)c1)c1ccc2c(=O)n3c(nc2c1)CCCCC3` gave A549 viability -17%, Giardia killer 23, Nrf2 block 12µM*, KB-3-1 cytotox inconclusive, KB-V1 MDR tox inconclusive and PI4K2A inh -2.
`COc1ccc2c3c([nH]c2c1)[C@]1(NCC3)C(=O)N(C)c2ccc(Cl)cc21` gave PI4K2A inh 2.
COc1ccc(-c2c[n+](CC(=O)c3cccs3)c3n2CCC3)cc1 was read as A549 viability 3%, Giardia killer -19, Nrf2 block -26%, KB-3-1 cytotox inconclusive, KB-V1 MDR tox inactive and PI4K2A inh 2.
For CCNC(=S)Nc1ccc(Cl)c(C(F)(F)F)c1 the results were A549 viability 3%, Giardia killer 5, Nrf2 block inconclusive, KB-3-1 cytotox inconclusive, KB-V1 MDR tox 23µM* and PI4K2A inh -6.
`CC(=O)N1CC(C(=O)Nc2ccc3c(c2)OCO3)Oc2ccccc21` (centres undefined) gave A549 viability -16%, Giardia killer 4, Nrf2 block 8%, KB-3-1 cytotox inactive, KB-V1 MDR tox 21µM* and PI4K2A inh -4.
`CC(=O)c1ccc(OCCCC(=O)Nc2ccc(C)c(S(=O)(=O)N(C)C)c2)cc1` gave A549 viability 1%, Giardia killer 26, Nrf2 block inconclusive, KB-3-1 cytotox 21µM*, KB-V1 MDR tox 23µM* and PI4K2A inh -5.
`O=C1CN(c2nc(-c3cccnc3)nc3sc4c(c23)CCCC4)CCN1` gave A549 viability -1%, Giardia killer -8, Nrf2 block 12µM*, KB-3-1 cytotox inactive, KB-V1 MDR tox inactive and PI4K2A inh -7.
For N#CC1(NC(=O)CSc2nc3ccccc3s2)CCCCC1 the results were A549 viability 1%, Giardia killer -29, Nrf2 block 12%, KB-3-1 cytotox inactive, KB-V1 MDR tox 16µM* and PI4K2A inh 1.
`COc1ccc2nc(NC(=O)c3ccccc3F)sc2c1` gave A549 viability 7%, Giardia killer -30, Nrf2 block 1.3µM*, KB-3-1 cytotox inactive, KB-V1 MDR tox inactive and PI4K2A inh -5.
Screening O=S(=O)(c1ccc(F)cc1)N1CCN(CC(O)COc2ccccc2F)CC1 (centres undefined) returned A549 viability 7%, Giardia killer -7, Nrf2 block 11%, KB-3-1 cytotox inactive, KB-V1 MDR tox inactive and PI4K2A inh 6.
Screening COc1ccc(OC)c(S(=O)(=O)n2c(CN3CCOCC3)nc3ccccc32)c1 returned PI4K2A inh 3.
Screening CC(C)c1nc2sc3c(SCC(=O)NCc4ccco4)ncnc3c2c2c1CCC2 returned A549 viability -4%, Giardia killer inconclusive, Nrf2 block inconclusive, KB-3-1 cytotox inactive, KB-V1 MDR tox inactive and PI4K2A inh -20.
Screening CCOC(=O)c1nnn(-c2nonc2N)c1CN1CCc2ccccc2C1 returned A549 viability -4%, Giardia killer -5, Nrf2 block -9%, KB-3-1 cytotox inactive, KB-V1 MDR tox inconclusive and PI4K2A inh 6.
Screening FC(F)(F)C(F)(F)C(F)(F)C(F)(F)C(F)(F)C(F)(F)C(F)(F)C(F)(F)Br returned PI4K2A inh 5.
`CCS(=O)(=O)N1CCCC(C(=O)c2ccc(OC)cc2C)C1` (centres undefined) gave A549 viability -9%, Giardia killer -3, Nrf2 block -14%, KB-3-1 cytotox inactive, KB-V1 MDR tox inconclusive and PI4K2A inh 8.
Screening C[C@H]1[C@H](NC(=O)c2cccc(C(F)(F)F)c2)CC[C@@]23CCCN2C(=O)CCC[C@@H]13 returned PI4K2A inh -4.
For CCOC(=O)c1ccc(N2C(=O)c3n[nH]c(C)c3C2c2ccc(OC)cc2)cc1 (centres undefined) the results were A549 viability -17%, Giardia killer 4, Nrf2 block inconclusive, KB-3-1 cytotox inactive, KB-V1 MDR tox 5.2µM* and PI4K2A inh 1.
O=C(Nc1sc2c(c1C(=O)O)CCCC2)c1ccc(F)cc1 was read as A549 viability -29%, Giardia killer inconclusive, Nrf2 block -13%, KB-3-1 cytotox inconclusive, KB-V1 MDR tox inactive and PI4K2A inh -4.
For Cc1ccc2c(c1)cc(C(=O)NCc1ccc(F)cc1)n2C the results were A549 viability -8%, Nrf2 block inconclusive, KB-3-1 cytotox inactive, KB-V1 MDR tox inactive and PI4K2A inh 2.
`C=CCOC(=O)N[C@@H](c1cccc(OC)c1)[C@@H](C)/C=C/CC(=O)O` gave PI4K2A inh 0.
For COc1ccc(-c2nc3c(c(=O)n(C)c(=O)n3C)n2CC2CC(c3ccccc3)=NO2)cc1OC (centres undefined) the results were A549 viability 1%, Giardia killer -11, Nrf2 block -6%, KB-3-1 cytotox inactive, KB-V1 MDR tox 5.8µM* and PI4K2A inh 2.
Screening CCOc1ccc(CCNC(=O)C2CCN(Cc3nc(-c4ccccc4C)oc3C)CC2)cc1OCC returned A549 viability 19%, Nrf2 block 10%, KB-3-1 cytotox inactive, KB-V1 MDR tox inactive and PI4K2A inh -2.
`CN1C(=O)c2cccc3c(N(C)C)ccc(c23)C1=O` gave A549 viability 12%, Giardia killer 5, Nrf2 block -3%, KB-3-1 cytotox inactive, KB-V1 MDR tox 12µM* and PI4K2A inh 2.
For COc1ccc2c(Sc3ccc(C)cc3)c(C(=O)NC(C)C)[nH]c2c1 the results were A549 viability -2%, Nrf2 block 23µM*, KB-3-1 cytotox inactive, KB-V1 MDR tox inactive and PI4K2A inh 0.
CC1CCCN(c2nc3ccsc3c(=O)s2)C1 (centres undefined) was read as A549 viability 1%, Giardia killer -21, Nrf2 block 2%, KB-3-1 cytotox inconclusive, KB-V1 MDR tox 16µM* and PI4K2A inh 2.
COc1ccc(S(=O)(=O)N2CCN(CC(=O)N3CCc4ccccc4C3)CC2)cc1OC was read as A549 viability -7%, Giardia killer -2, Nrf2 block inconclusive, KB-3-1 cytotox inactive, KB-V1 MDR tox inactive and PI4K2A inh -4.

Assay outcomes (PubChem)
